# In article PMC7862700, “An all-to-all approach to the identification of sequence-specific readers for epigenetic DNA modifications on cytosine”:
# Columns and labels:
# Experiment in all cases: DAPPL (digital affinity profiling via proximity ligation, sequencing); 10 mM Tris-HCl pH 7.5, 50 mM NaCl, 1 mM DTT, 4% glycerol, room temperature, 30 min; GST-TFs on glutathione beads, 16-mer random dsDNA library, 0.1% formaldehyde crosslink after washing; high values mean tight binding
# FEV = target: T1, FEV (Homo sapiens, UniProt Q99581 1-238); conditions: protein: recombinant; tags: N-terminal GST; dsDNA, one strand shown
# T1 sequence: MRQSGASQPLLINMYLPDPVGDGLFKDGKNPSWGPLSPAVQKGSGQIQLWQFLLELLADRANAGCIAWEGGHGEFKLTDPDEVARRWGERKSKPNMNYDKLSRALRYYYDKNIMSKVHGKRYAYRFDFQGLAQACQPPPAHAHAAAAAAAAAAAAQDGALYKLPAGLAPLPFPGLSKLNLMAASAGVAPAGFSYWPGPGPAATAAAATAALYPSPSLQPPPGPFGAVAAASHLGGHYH
# Procedure, shortened: (§1)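 Binding signal is given per hexamer as its read frequency for a factor divided by its frequency in the tag-only sample. GST-fused human transcription factors were expressed in yeast, captured on glutathione beads, barcoded with DNA and pooled with that sample, then incubated with 200 nmole of a 16-mer random double-stranded DNA library in Tris/NaCl/DTT/glycerol buffer for 30 min at room temperature. The pools were then washed, crosslinked, proximity-ligated, amplified by PCR and sequenced on an Illumina NextSeq500.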
# ETV5 = ETV5 (Homo sapiens, UniProt P41161 1-510); conditions: protein: recombinant; tags: N-terminal GST; dsDNA, one strand shown
# Sequence of ETV5 (P41161 whole entry): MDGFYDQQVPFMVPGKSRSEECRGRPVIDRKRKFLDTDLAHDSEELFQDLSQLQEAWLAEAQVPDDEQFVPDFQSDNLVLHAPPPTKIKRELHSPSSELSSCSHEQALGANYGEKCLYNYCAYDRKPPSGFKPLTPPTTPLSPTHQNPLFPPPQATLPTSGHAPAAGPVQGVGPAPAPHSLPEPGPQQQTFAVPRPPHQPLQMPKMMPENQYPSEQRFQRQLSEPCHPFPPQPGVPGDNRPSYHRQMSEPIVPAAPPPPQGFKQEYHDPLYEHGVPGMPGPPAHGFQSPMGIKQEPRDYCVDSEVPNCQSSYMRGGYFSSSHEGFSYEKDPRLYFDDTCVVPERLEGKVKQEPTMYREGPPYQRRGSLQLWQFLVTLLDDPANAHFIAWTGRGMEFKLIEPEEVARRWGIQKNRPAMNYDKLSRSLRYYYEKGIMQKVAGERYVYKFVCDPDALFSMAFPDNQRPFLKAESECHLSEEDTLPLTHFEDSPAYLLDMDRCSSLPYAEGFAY
# Procedure, shortened: as §1
# HSF1 = HSF1 (Homo sapiens, UniProt Q00613 1-529); conditions: protein: recombinant; tags: N-terminal GST; chain copies: 3; dsDNA, one strand shown
# Sequence of HSF1 (Q00613 whole entry): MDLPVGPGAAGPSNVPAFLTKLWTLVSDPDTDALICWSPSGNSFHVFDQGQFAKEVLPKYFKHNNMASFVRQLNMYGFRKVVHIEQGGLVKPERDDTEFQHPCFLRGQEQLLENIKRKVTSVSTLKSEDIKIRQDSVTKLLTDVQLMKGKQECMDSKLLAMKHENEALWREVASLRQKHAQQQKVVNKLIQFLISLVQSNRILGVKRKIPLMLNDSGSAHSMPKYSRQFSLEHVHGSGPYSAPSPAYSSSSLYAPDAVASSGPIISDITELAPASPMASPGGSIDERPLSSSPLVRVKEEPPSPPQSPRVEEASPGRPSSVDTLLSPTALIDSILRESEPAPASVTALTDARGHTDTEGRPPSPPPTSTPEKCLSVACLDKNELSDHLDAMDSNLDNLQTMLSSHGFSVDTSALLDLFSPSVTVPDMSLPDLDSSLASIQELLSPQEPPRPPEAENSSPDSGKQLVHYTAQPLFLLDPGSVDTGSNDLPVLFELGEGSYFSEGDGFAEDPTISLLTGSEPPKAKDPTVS
# Procedure, shortened: as §1
# SPIC = target: T2, SPIC (Homo sapiens, UniProt Q8N5J4 1-248); conditions: protein: recombinant; tags: N-terminal GST; dsDNA, one strand shown
# T2 sequence: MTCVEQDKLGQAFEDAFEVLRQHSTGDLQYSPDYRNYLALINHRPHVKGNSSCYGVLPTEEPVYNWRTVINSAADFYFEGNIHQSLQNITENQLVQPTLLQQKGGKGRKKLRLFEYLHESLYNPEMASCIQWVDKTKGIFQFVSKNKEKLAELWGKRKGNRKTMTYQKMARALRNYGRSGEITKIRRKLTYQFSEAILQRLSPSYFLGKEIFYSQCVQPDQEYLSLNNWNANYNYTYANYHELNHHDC
# Procedure, shortened: as §1
# ELF4 = ELF4 (Homo sapiens, UniProt Q99607 1-663); conditions: protein: recombinant; tags: N-terminal GST; dsDNA, one strand shown
# Sequence of ELF4 (Q99607 whole entry): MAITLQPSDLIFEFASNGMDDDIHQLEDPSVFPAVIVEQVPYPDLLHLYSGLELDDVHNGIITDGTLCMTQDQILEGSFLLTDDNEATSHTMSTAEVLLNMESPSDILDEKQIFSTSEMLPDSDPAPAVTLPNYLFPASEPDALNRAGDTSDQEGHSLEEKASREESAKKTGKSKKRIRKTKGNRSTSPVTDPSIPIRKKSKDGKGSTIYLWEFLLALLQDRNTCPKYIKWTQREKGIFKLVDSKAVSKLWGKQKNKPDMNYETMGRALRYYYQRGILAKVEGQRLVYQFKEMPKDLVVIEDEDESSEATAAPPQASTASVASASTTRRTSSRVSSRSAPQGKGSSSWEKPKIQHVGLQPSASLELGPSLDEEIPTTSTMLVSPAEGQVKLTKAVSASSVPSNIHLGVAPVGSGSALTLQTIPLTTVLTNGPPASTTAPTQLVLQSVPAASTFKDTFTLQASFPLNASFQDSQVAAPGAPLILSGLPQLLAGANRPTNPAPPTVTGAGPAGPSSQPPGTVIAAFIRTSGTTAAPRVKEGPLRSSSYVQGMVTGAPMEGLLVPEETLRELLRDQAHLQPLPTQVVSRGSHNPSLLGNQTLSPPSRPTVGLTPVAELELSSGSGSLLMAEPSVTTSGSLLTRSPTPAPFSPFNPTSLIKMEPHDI
# Procedure, shortened: as §1
# ELK4 = target: T3, ELK4 (Homo sapiens, UniProt P28324-2 1-405); conditions: protein: recombinant; tags: N-terminal GST; dsDNA, one strand shown
# T3 sequence: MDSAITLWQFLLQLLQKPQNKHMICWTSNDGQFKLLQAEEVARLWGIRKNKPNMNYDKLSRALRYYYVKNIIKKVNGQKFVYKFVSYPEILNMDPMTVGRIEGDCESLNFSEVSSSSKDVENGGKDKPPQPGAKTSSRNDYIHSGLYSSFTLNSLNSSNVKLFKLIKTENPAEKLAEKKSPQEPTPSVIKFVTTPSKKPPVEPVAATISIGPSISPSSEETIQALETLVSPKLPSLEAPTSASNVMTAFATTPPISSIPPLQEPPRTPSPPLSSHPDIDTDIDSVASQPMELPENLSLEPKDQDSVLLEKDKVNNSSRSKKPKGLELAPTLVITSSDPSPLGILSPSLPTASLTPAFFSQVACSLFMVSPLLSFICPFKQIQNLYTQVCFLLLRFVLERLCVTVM
# Procedure, shortened: as §1
# ETV2 = target: T4, ETV2 (Homo sapiens, UniProt O00321 1-342); conditions: protein: recombinant; tags: N-terminal GST; dsDNA, one strand shown
# T4 sequence: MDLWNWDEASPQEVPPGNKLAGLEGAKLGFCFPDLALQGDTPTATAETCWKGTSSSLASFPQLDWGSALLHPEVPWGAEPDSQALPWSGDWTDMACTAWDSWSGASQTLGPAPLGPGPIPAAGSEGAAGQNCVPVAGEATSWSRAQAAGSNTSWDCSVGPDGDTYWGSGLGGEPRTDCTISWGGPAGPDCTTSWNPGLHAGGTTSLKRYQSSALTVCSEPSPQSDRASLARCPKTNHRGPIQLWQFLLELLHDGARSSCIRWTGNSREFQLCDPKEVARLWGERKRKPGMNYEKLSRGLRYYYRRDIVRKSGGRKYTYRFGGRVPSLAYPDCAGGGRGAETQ
# Procedure, shortened: as §1
# ELF3 = target: T5, ELF3 (Homo sapiens, UniProt P78545 1-371); conditions: protein: recombinant; tags: N-terminal GST; dsDNA, one strand shown
# T5 sequence: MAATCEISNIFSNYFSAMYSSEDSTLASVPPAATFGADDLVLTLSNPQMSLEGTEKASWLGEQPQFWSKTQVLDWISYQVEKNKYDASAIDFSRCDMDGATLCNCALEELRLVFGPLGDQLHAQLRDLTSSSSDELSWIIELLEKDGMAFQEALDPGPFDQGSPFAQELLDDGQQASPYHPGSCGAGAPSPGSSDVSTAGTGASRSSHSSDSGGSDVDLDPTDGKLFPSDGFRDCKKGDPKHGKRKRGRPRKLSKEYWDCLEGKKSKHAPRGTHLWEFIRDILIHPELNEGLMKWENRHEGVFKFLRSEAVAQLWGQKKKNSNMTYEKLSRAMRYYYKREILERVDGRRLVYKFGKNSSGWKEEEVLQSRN
# Procedure, shortened: as §1
# CRX = CRX (Homo sapiens, UniProt O43186 1-299); conditions: protein: recombinant; tags: N-terminal GST; dsDNA, one strand shown
# Sequence of CRX (O43186 whole entry): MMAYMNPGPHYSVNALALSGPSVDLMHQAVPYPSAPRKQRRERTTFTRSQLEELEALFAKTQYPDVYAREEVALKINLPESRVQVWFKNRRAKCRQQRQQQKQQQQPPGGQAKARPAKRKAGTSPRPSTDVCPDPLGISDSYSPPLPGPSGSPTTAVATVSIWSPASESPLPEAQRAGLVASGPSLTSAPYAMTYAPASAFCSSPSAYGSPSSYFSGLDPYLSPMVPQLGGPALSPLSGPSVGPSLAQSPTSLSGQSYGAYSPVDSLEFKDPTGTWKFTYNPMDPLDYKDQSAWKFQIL
# Procedure, shortened: as §1
# ETV1 = ETV1 (Homo sapiens, UniProt P50549 1-477); conditions: protein: recombinant; tags: N-terminal GST; dsDNA, one strand shown
# Sequence of ETV1 (P50549 whole entry): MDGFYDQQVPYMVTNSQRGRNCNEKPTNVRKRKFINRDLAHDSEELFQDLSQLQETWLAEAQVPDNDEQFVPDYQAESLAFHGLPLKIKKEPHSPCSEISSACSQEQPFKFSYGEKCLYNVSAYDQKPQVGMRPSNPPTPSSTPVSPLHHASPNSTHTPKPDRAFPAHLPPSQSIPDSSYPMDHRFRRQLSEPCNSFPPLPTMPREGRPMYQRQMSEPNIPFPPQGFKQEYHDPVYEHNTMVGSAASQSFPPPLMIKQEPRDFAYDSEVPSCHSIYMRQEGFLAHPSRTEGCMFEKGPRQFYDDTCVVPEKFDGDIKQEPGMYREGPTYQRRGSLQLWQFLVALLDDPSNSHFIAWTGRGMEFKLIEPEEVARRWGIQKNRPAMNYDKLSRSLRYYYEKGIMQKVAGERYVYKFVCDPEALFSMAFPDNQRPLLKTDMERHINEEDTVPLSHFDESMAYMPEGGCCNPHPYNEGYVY
# Procedure, shortened: as §1
# ERF = target: T6, ERF (Homo sapiens, UniProt P50548 1-548); conditions: protein: recombinant; tags: N-terminal GST; dsDNA, one strand shown
# T6 sequence: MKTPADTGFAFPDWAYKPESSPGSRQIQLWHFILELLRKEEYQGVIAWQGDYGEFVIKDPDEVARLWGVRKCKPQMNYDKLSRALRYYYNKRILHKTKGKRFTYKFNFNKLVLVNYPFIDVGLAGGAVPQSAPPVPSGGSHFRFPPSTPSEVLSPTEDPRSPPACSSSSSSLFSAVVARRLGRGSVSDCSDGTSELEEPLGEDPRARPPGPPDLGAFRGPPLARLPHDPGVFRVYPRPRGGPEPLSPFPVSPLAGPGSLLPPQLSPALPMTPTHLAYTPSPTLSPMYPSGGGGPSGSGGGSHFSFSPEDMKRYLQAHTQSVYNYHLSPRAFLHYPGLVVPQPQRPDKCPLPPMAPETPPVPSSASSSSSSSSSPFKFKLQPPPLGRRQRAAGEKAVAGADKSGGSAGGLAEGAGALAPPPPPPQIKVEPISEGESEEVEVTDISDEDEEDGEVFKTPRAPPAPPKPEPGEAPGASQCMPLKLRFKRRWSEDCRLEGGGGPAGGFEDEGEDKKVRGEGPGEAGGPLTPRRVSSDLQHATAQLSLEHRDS
# Procedure, shortened: as §1
# ETV3L = target: T7, ETV3L (Homo sapiens, UniProt Q6ZN32 1-361); conditions: protein: recombinant; tags: N-terminal GST; dsDNA, one strand shown
# T7 sequence: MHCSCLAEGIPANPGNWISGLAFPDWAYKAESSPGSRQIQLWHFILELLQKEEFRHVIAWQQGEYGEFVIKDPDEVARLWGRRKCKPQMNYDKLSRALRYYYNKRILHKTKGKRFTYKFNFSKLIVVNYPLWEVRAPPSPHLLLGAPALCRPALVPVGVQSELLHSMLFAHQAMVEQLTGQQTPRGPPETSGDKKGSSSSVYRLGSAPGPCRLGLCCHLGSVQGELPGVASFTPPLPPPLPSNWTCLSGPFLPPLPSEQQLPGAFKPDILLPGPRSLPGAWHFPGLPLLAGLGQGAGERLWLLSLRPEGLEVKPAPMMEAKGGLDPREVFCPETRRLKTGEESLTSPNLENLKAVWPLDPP
# Procedure, shortened: as §1
# ETS2 = target: T8, ETS2 (Homo sapiens, UniProt P15036 1-469); conditions: protein: recombinant; tags: N-terminal GST; dsDNA, one strand shown
# T8 sequence: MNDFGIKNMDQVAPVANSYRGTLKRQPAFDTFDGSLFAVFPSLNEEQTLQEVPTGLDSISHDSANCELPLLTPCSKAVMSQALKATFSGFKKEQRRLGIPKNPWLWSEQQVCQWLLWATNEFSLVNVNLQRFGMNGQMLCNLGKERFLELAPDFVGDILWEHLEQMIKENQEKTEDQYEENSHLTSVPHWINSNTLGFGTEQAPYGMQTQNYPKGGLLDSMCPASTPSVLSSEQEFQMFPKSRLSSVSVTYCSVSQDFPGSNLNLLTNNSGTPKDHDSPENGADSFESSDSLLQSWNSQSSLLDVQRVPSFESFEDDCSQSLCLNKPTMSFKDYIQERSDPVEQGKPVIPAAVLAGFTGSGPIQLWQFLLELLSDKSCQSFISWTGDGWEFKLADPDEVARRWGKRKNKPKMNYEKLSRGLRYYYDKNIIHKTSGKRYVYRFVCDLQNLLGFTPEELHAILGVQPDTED
# Procedure, shortened: as §1
# SPDEF = target: T9, SPDEF (Homo sapiens, UniProt O95238 1-335); conditions: protein: recombinant; tags: N-terminal GST; dsDNA, one strand shown
# T9 sequence: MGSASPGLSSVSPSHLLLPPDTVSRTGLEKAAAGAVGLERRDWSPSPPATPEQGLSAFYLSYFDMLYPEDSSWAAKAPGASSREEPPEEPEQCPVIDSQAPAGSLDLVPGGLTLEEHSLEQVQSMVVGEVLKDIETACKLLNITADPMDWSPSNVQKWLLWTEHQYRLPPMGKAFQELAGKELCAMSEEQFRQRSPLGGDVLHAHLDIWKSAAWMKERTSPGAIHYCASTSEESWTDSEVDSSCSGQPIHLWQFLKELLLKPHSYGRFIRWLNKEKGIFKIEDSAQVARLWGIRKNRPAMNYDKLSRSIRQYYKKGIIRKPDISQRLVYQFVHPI
# Procedure, shortened: as §1
# ETV7 = target: T10, ETV7 (Homo sapiens, UniProt Q9Y603 1-341); conditions: protein: recombinant; tags: N-terminal GST; dsDNA, one strand shown
# T10 sequence: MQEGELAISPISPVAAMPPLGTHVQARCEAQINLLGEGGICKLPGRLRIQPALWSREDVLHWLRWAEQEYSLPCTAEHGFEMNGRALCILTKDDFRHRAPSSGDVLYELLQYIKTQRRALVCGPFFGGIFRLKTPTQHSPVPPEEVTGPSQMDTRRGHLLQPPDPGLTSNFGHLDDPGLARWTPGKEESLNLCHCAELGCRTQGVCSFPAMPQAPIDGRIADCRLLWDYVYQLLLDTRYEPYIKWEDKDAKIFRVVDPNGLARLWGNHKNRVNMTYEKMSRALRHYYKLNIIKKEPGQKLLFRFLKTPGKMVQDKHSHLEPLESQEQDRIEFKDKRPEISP
# Procedure, shortened: as §1
# ELF5 = target: T11, ELF5 (Homo sapiens, UniProt Q9UKW6-2 1-255); conditions: protein: recombinant; tags: N-terminal GST; dsDNA, one strand shown
# T11 sequence: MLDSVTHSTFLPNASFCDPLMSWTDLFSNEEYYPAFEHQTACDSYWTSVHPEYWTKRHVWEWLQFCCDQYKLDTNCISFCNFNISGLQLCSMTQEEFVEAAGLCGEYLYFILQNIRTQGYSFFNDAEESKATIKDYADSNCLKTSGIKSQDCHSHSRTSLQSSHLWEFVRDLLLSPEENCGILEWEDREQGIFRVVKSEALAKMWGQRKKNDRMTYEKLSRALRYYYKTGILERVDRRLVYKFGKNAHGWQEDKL
# Procedure, shortened: as §1
# ETV3 = target: T12, ETV3 (Homo sapiens, UniProt P41162-2 1-143); conditions: protein: recombinant; tags: N-terminal GST; dsDNA, one strand shown
# T12 sequence: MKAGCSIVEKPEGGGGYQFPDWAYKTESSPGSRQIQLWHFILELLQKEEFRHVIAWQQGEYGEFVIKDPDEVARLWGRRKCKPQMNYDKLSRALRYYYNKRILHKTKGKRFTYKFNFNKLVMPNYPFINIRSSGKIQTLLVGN
# Procedure, shortened: as §1
# ETV6 = ETV6 (Homo sapiens, UniProt P41212 1-452); conditions: protein: recombinant; tags: N-terminal GST; dsDNA, one strand shown
# Sequence of ETV6 (P41212 whole entry): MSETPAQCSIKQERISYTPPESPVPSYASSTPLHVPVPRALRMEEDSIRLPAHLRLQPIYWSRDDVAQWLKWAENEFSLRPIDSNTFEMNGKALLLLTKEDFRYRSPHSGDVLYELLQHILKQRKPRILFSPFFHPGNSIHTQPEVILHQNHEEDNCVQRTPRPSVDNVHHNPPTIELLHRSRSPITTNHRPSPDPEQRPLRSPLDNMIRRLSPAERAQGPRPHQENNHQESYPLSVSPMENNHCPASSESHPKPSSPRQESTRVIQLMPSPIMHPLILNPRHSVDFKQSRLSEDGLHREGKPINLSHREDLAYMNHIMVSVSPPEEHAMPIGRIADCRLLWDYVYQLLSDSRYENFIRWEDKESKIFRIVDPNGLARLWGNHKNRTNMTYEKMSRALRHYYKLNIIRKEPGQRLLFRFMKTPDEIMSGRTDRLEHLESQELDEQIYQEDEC
# Procedure, shortened: as §1
sequence,measurement,setting,value
ATAAAC,binding signal,FEV,"1.13 fold enrichment (6-mer frequency, TF over GST control)"
same,binding signal,ETV5,"1.19 fold enrichment (6-mer frequency, TF over GST control)"
same,binding signal,HSF1,"1.27 fold enrichment (6-mer frequency, TF over GST control)"
same,binding signal,SPIC,"1.2 fold enrichment (6-mer frequency, TF over GST control)"
same,binding signal,ELF4,"1.16 fold enrichment (6-mer frequency, TF over GST control)"
same,binding signal,ELK4,"1.13 fold enrichment (6-mer frequency, TF over GST control)"
same,binding signal,ETV2,"1.19 fold enrichment (6-mer frequency, TF over GST control)"
same,binding signal,ELF3,"1.13 fold enrichment (6-mer frequency, TF over GST control)"
same,binding signal,CRX,"1.5 fold enrichment (6-mer frequency, TF over GST control)"
same,binding signal,ETV1,"1.11 fold enrichment (6-mer frequency, TF over GST control)"
same,binding signal,ERF,"1.19 fold enrichment (6-mer frequency, TF over GST control)"
same,binding signal,ETV3L,"1.18 fold enrichment (6-mer frequency, TF over GST control)"
same,binding signal,ETS2,"1.18 fold enrichment (6-mer frequency, TF over GST control)"
same,binding signal,SPDEF,"1.16 fold enrichment (6-mer frequency, TF over GST control)"
same,binding signal,ETV7,"1.05 fold enrichment (6-mer frequency, TF over GST control)"
same,binding signal,ELF5,"1.17 fold enrichment (6-mer frequency, TF over GST control)"
same,binding signal,ETV3,"1.1 fold enrichment (6-mer frequency, TF over GST control)"
same,binding signal,ETV6,"1.19 fold enrichment (6-mer frequency, TF over GST control)"
